# Pf apPOL inh: Pf-apPOL DNA polymerase inhibition. Recombinant Pf-apPOL, molecular beacon fluorescence, 1.5 h. actives 0.25% (n = 210,000). inhibition, % at 10 µM
# mHTT-CaM PPI inh: mHTT-calmodulin interaction abrogation; P42858; AlphaScreen His-mHTT/GST-CaM binding, luminescence; inhibition, % at 15 µM; actives 3.6% (n = 190,000); AID 1671202
# Numbers stand for hits; n = inactive; x = not tested or not shown; + = active, no number; ! = not active in a repeat. Sampled rows, rich in hits. Any-hit rate of the full collection: about 3.6%. Cut-off read from the data, not from the text of the source: active = inhibition above about 50%; inactive = the rest.
SMILES,Pf apPOL inh,mHTT-CaM PPI inh
Cc1noc(-c2cccs2)c1C(=O)N1CCC(Cc2ccccc2)CC1,n,71.2
Cc1nc2ccccc2n1C(=O)CCC(=O)O,n,n
CC(C(=O)NCc1ccccn1)N1CCN(c2ccccc2Cl)CC1 (configuration not stated),n,75.0
COC(=O)c1cc2ccccc2oc1=O,n,n
Cc1sc2ncn(CC(=O)Nc3ccc(F)cc3)c(=O)c2c1S(=O)(=O)N1CCN(C)CC1,n,n
COc1cc(OC)c(C2SCCN2S(=O)(=O)c2ccc(Cl)cc2)cc1OC (configuration not stated),n,n
CC(=O)Nc1ccc(Nc2nc(-c3ccccc3)cs2)cc1,n,n
CC(C)n1nccc1-c1nnc(NC(=O)C(C)(C)Oc2ccc(Cl)cc2)o1,n,65.9
O=C(NC1(c2nc(C3CC3)no2)CCCCC1)c1ccc[nH]c1=O,n,n
CNc1ccc([N+](=O)[O-])cc1-n1cc2c(c1-c1ccccc1)c(=O)n(C)c(=O)n2C,65,n
Cc1ccc(-c2ccc([C@H]3[C@@H]4C=CCC[C@@]4(C)C(=O)N3Cc3ccccc3)c(F)c2)cc1,n,n
Nc1nonc1-c1noc(COc2cc(Cl)c(Cl)cc2Cl)n1,n,n
CC(C(=O)N1CC2CN(S(=O)(=O)c3cccc(F)c3)CC(C1)O2)c1ccccc1 (configuration not stated),n,n
O=C(Nc1ccccc1)N1CCc2[nH]cnc2C1c1ccccn1 (configuration not stated),n,50.8
CCOC(=O)c1ccc(NS(=O)(=O)c2ccc3[nH]c4c(c3c2)CCCC4)cc1,n,87
CCOc1ccc(C2C(=O)N(C3CCCCC3)CC(=O)N2Cc2ccccc2Cl)cc1OC (configuration not stated),n,58.0
CCC(=O)N(C)CC(=O)N1N=C(c2ccc(C)c(C)c2)CC1c1ccccc1 (configuration not stated),n,56
O=C(Nc1ccc(Br)cc1F)C1CCN(c2ccncc2)CC1,n,n
Cc1nn(-c2ccccc2)c2sc(C(=O)NC(C)C)cc12,n,n
CCOC(=O)N1CCC2(CC1)N=C(c1ccc(C)cc1)CC(c1cc(Cl)ccc1O)N2 (configuration not stated),n,n
O=C(NCc1cccc(Br)c1)C1c2ccccc2CCN1C(=O)C1CC1 (configuration not stated),n,n
O=C(CN1N=C(c2ccc(Cl)cc2)CCC1=O)NCCN1CCc2ccccc2C1,n,52
COc1ccc(NC(=O)N2CCc3c(nc4cc(-c5ccccc5)[nH]n4c3=O)C2)c(OC)c1,n,52
COc1cccc(-c2nc(C3CCN(C(=O)c4cc5ccccc5[nH]4)CC3)no2)c1,n,n
CC1CCN(C(=O)COc2ccc(C(C)C)cc2)CC1,n,n
SMILES,Pf apPOL inh,mHTT-CaM PPI inh
Cc1cccnc1NC(=O)c1c(O)c2cccc3c2n(c1=O)CCC3,n,n
Cc1ccc(NC(=O)C2CC(=O)N(CCc3c[nH]c4ccc(F)cc34)C2)cc1C (configuration not stated),n,n
COc1c(O)cc2c(c1O)C1OC(CO)C(O)C(O)C1OC2=O (configuration not stated),n,x
Cc1cc(-c2nnc(-c3ccccc3)o2)ccc1[N+](=O)[O-],n,n
Clc1ccccc1CSc1nncn1-c1ccccc1,n,n
COc1ccc(Nc2cc(C)c3cc(C)ccc3n2)cc1,n,56
CC1CCCC(NC(=O)C(Cc2ccccc2)NS(=O)(=O)c2ccc(Cl)cc2)C1C (configuration not stated),n,n
COc1ccccc1NC(=O)N1CCC(N2CCN(Cc3ccc(C)cc3)C2=O)CC1,n,n
COc1cccc(CN2CCc3nc(Nc4ccc5c(c4)OCO5)ncc3C2)c1OC,n,n
NCCNC(=O)c1c(O)c2cccc3c2n(c1=O)CC3,n,n
CC(=O)N(C1=C(N2CCCC2)C(=O)c2ccccc2C1=O)c1cccc(Cl)c1,n,100
Cc1[nH]n2c(=O)cc(-c3ccccc3)nc2c1-c1ccccc1,n,n
O=C(Cc1ccc(Br)cc1)Nc1ncc([N+](=O)[O-])s1,n,n
O=c1[nH]c2ccc(N=Cc3cc([N+](=O)[O-])c(Cl)cc3Cl)cc2[nH]1,n,94
Cc1ccc(N(C)C(=O)C2CCN(c3ncnc4c3nc3n4CCCCC3)CC2)cc1C,n,56
CN(c1ccc(Cl)cc1)c1cc2c(c3c1ccn3C)C1CCC2O1 (configuration not stated),n,99.7
COc1cc(C2CC(=O)Nc3n[nH]c(-c4ccc(Cl)cc4)c32)ccc1O (configuration not stated),n,100
CC(=O)COc1ccc2c(c1)OC(=CC1=Cc3ccccc3OC1)C2=O,n,n
O=C(c1ccc(C(F)(F)F)cc1)N1CCC(n2c(-c3ccoc3)nc3cccnc32)C1 (configuration not stated),n,86
O=C1Nc2ccccc2N(O)N1c1ccc(Br)cc1F,n,n
O=C1C2=C(Nc3ccccc3SC2c2cccs2)c2ccccc21 (configuration not stated),n,73.0
O=C(COc1ccccc1)NCCNc1ccc(Nc2ccccn2)nn1,n,87
Cc1ccc(OCC(=O)N2CCN(c3nc(CN4CCOCC4)cs3)CC2)cc1,n,n
N#Cc1cccc(CN2CCCC(c3nc(-c4ccncc4)n[nH]3)C2)c1 (configuration not stated),n,n
CCN(Cc1ccncc1)C(=O)c1ccc(-c2cccc(Cl)c2)s1,n,74.6
SMILES,Pf apPOL inh,mHTT-CaM PPI inh
CCCN1C(=O)C(=Cc2cc(OC)c(OC)cc2OC)NC1=S,n,n
COc1ccc(C(CC(=O)N2CCOCC2)c2c(OC)cc(OC)c3c(-c4ccccc4)cc(=O)oc23)cc1 (configuration not stated),n,n
CCCCNC(=O)CN1C(=O)/C(=C/c2ccccc2C)Sc2ccccc21,n,n
CC1=C(C(=O)Nc2ccccn2)C(c2ccc(N(C)C)cc2)n2ncnc2N1 (configuration not stated),n,n
Cc1ccc(C(=O)N2CCN(c3nc(CN4CCCC4)cs3)CC2)cc1C,n,68.9
O=C(NCCOC12CC3CC(CC(C3)C1)C2)c1cc([N+](=O)[O-])ccc1Cl,n,n
O=C1CCCC2=C1C(c1ccc(Cl)cc1)C1C(=O)c3ccccc3C1=N2 (configuration not stated),n,66
O=C(NCC(O)c1ccccc1)Nc1cccc(C(F)(F)F)c1 (configuration not stated),n,x
CC(=O)N1CCN(c2nc(CN3CCC(C)CC3)cs2)CC1,n,n
C=C[C@@H]1c2cc(C)ccc2N(S(=O)(=O)c2ccc(C)cc2)[C@H](c2ccc(C(C)(F)F)cc2)C1(C#N)C#N,n,90.3
CCCC(=O)OC1CC(n2cc(C)c(=O)[nH]c2=O)OC1CO (configuration not stated),x,n
Cc1scc2nc(C(=O)NCc3ccc(F)cc3)nc(N(C)C)c12,n,87.2
COc1ccc(Oc2ccc3[nH]c4c(c3c2)CCCC4=NCCO)cc1,n,n
CC(C)NC1CCCc2c1[nH]c1ccc([N+](=O)[O-])cc21 (configuration not stated),n,n
COc1cccc(NC(=O)N2CCc3nc[nH]c3C2)c1,n,n
N#C/C(=C\c1c(F)cccc1Cl)c1nn(CCO)c(N)c1C#N,n,n
CC(=O)N(C1=C(N2CCCCC2)C(=O)c2ccccc2C1=O)c1cccc(F)c1,n,n
COc1cc(/C=C(\C#N)c2[nH]nc(N)c2C#N)ccc1O,n,54!
O=C1N=C(N2CCCCC2)S/C1=C/C1=Cc2ccccc2OC1,n,66.0
O=C(CN1CCc2ccccc2C1C(=O)N1CCCCC1)NCc1ccc(Cl)cc1 (configuration not stated),n,n
